Source: PubChem BioAssay (NCI)
This is part of a sample that, as a whole, favours compounds with a hit. Of some 83,000 tested, about 20% had one in any assay.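 Percent growth is the endpoint: 0 to 100 indicates growth inhibition (40 means 60% inhibition), 0 means no net growth, and negative values indicate cell death.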 Values without a mark were called inactive. Activity calls are given as the source filed them.

The compounds below were run on U251 CNS (assay: NCI-60 one-dose screen, 48 h (100 = growth as untreated, 0 = no growth, -100 = all killed)). Conditions: 1 µM.
Description: Growth inhibition of the U251 human tumor cell line is measured as a screen for anti-cancer activity. Cells are grown in 96 well plates and exposed to the test compound for 48 hours. Compounds are tested at a single concentration, which is 10^-5 M for most compounds. The reported endpoint is percent growth (GI% or GIPRCNT), where numbers from 0 - 100% represent growth inhibition, and numbers from -100% - 0 represent cell death. For example, a value of 40 represents 60% growth inhibition. A value of 0 means no net growth occurred over the course of the experiment. A value of -40 indicates 40% of cells at the beginning of the experiment died by the end of the experiment. A value of -100 means all cells are dead at the end of the experiment.
NCI-60 Human Tumor Cell Lines Screen was performed using the standard one-dose NCI protocol, which is described in more detail at https://dtp.cancer.gov/discovery_development/nci-60/default.htm.
Compounds with GIPRCNT values below 10 were considered active. Activity score was based on GIPRCNT using the following formula: […]
Score is 0 for GIPRCNT values of 100 or above, 50 for GIPRCNT values of 0, and 100 for GIPRCNT values of -100.
In the case of `CC/C(=C(\c1ccc(O)cc1)c1ccc(OCCN(C)C(=O)CCOCCNC(=O)c2ccc3c(c2)CN([C@@H]2CCC(=O)NC2=O)C3=O)cc1)c1ccccc1`, the growth is reported as 95.3%.

Same assay, conditions: 10 µM
Work on `CC/C(=C(\c1ccc(O)cc1)c1ccc(OCCN(C)C(=O)CCOCCNC(=O)c2ccc3c(c2)CN([C@@H]2CCC(=O)NC2=O)C3=O)cc1)c1ccccc1` yielded a growth of 92.6%.

Same assay, conditions: 10 µM unless noted
In the case of `COc1cc(/C=C/C(=O)c2cnn(-c3cc(=O)[nH]c4ccc(C)cc34)c2C)cc(OC)c1OC`, the growth is reported as -85% (active). For `Cc1ccc(C(C)C)cc1Oc1cccc(-c2c(-c3ccc(C(F)(F)F)cc3)ncn2C2CCNCC2)n1`, the growth was -85.3% (active). For `O=C(Cn1c(-c2ccccc2)nc2ccccc21)N=Nc1c(O)[nH]c2ccc(Br)cc12`, the growth was -12.6% (active). In the case of `CC[C@@]12CC(C(=O)OC)=C3Nc4cc5c(cc4[C@@]34CCN(C[C@H]3O[C@H]31)[C@@H]24)[C@@H]1[C@H](O5)[C@@H](O)[C@@]2(CC)CC(C(=O)OC)=C3Nc4cc(O)ccc4[C@@]34CCN1[C@@H]24`, the growth is reported as -57.5% (active). Work on `Cc1nc(Nc2ccccn2)sc1C1=NNC(c2ccccc2F)C1` (stereo not given) yielded a growth of 51%. `CC(=O)C[n+]1cccc2c3ccccc3ccc21` was tested, and the growth was 59.9%. With `COc1ccc2[nH]cc(-c3cc4nc(-c5cn(C)c6ncc(Br)cc56)cc(N)n4n3)c2c1` the growth was -76.1% (active). `Cc1ccc(Cl)cc1NC(=O)Nc1nc2ccc([N+](=O)[O-])cc2s1` was tested, and the growth was -26.6% (active). `COc1ccc(S(=O)(=O)Nc2ccc(-c3ccc4c(c3)NC(=O)/C4=C\c3ccc[nH]3)cc2)cc1OC` was tested, and the growth was -58.5% (active). For `CN(C)c1nc(NCCNS(=O)(=O)c2ccc(C(=O)/C=C/c3ccc(Cl)cc3)cc2)nc(N2CCOCC2)n1`, the growth was -92% (active). In the case of `O=C(CSc1nc2sc3c(c2c(=O)n1-c1ccc(Cl)cc1)CCCC3)NNC(=O)c1ccc(F)cc1`, the growth is reported as 37.8%. With `COC(=O)c1cc(C(=O)C(Br)Br)n2c1ccc1c3ccccc3ccc12` the growth was 44.3%. For `CS(=O)(=O)Nc1cncc(-c2ccc3ncnc(NCc4ccccc4)c3c2)c1`, the growth was 22.1%. In the case of `CCCCNc1ccc2c3c(cccc13)C(=O)N(c1cccc(-c3nn(-c4ccccc4)cc3-c3nc4ccccc4s3)c1)C2=O`, the growth is reported as 110%. `COc1ccc(OC)c(Cn2cc(C#N)c(N)c2C(=O)c2ccc(Br)cc2)c1` showed a growth of 26.3%. For `COc1cc(CNC(=O)C[C@H](C)CCC=C(C)C)ccc1OCc1cn(-c2ccccc2F)nn1`, the growth was 61.6%. `COc1ccc2c(c1)c(-c1cc(N)n3nc(-c4c[nH]c5ccccc45)cc3n1)cn2C` was tested, and the growth was -87.8% (active). In the case of `O=C(N/N=C/c1ccc(Br)o1)c1[nH]c2ccc(Br)cc2c1-c1ccccc1`, the growth is reported as -75.3% (active). In the case of `Fc1ccc(N2CC(Cn3c(C(F)(F)F)cc4c(Cl)ncnc43)C2)c(F)c1`, the growth is reported as -26.6% (active). For `COC(=O)c1c(C(=O)OC)c2ccc3c4ccccc4ccc3n2c1C(=O)OC`, the growth was 97.1%. For `COc1ccc2[nH]c(O)c(N=NC(=O)c3ccc4nc(-c5ccc(Cl)cc5)[nH]c4c3)c2c1`, the growth was -30.5% (active). For `COc1ccc(-c2nc3ccc(-c4nnc(SCc5ccccc5)o4)cc3[nH]2)cc1OC`, the growth was 0.298% (active). With `COc1ccc2[nH]c(=O)cc(-n3ncc(C(=O)/C=C/c4cc(OC)c(OC)c(OC)c4)c3C)c2c1` the growth was -67.4% (active). With `O=C1N/C(=N\c2nccs2)S/C1=C\c1ccc([N+](=O)[O-])cc1` the growth was 7.89% (active). `CC1=C(C)C(=O)C(N2CCSCC2)=CC1=O` was tested, and the growth was 96.9%. Compound `COC(=O)c1c(C(=O)OC)c2c3ccccc3c3ccccc3n2c1C(=O)C(C)(C)C` has a growth of 85.3%. `COC(=O)c1cc(C(C)=O)n2c3ccccc3c3ccccc3c12` showed a growth of 80.6%. Work on `Oc1ccc(Cl)c(Nc2ncnc3c2cnn3CC(Cl)c2ccc(Br)cc2)c1` (stereo not given) yielded a growth of 53.5%. `COC(=O)CSC1=C(C)C(=O)C(OC)=C(OC)C1=O` was tested, and the growth was 98.1%. `C[C@@H](Nc1c(C#N)cnc2ccc(-c3cnc4[nH]ncc4c3)cc12)c1ccccc1` was tested, and the growth was 23.4%. For `CCCn1c(NC(=O)c2cccc(C(N)=O)c2)nc2cc(CN3CCCCC3)ccc21`, the growth was 116%. With `N#Cc1ccc(C(=O)CSc2nc3c(c(Nc4ccc(S(N)(=O)=O)cc4)n2)CCC3)cc1` the growth was -85.2% (active). In the case of `Cc1ccc(N=Nc2c(N)nn3c(-c4cc5cc(Br)ccc5oc4=O)ccnc23)cc1`, the growth is reported as 13%. `Cc1ccc(C(=O)Nc2cc(-n3cnc(F)c3)cc(C(F)(F)F)c2)cc1C#Cc1cnc2cccnn12` was tested, and the growth was 83.7%. `OCCn1cc(-c2nc3ccc4[nH]ncc4c3c3c2CCCC3)cn1` gave a growth of 51.2%. `Cc1cccc(/C=C/c2ccc(NC(=S)NCCCCN(C)C)cc2)c1` was tested, and the growth was -64.8% (active). For `CN(C)c1nc(NCCNS(=O)(=O)c2ccc(C(=O)/C=C/c3ccc(C(F)(F)F)cc3)cc2)nc(N2CCOCC2)n1`, the growth was -85.5% (active). Compound `Cc1nc2sccn2c1-c1nnc(SCc2ccccc2)o1` has a growth of 82.8%.
